# Where “and” joins values, the source holds several entries; their conditions need not be identical. Equal values may be shown once. Unmarked numbers belong to inactive results. Results filed as inconclusive are left out. A structure can be active in one record and inactive in another. Calls of active or inactive are those of the source. Unless noted, calls follow the shape of the dose curve; as a rule, active = well fitted curve in the direction sought with a large enough effect; inconclusive = small, poorly fitted or top-dose-only effect, or another doubt; inactive = no such curve, though single readings can be large; an effect the other way counts as inactive or inconclusive. Where a SMILES comes first, the peptide text is derived from it. Bridges are numbered along the chain shown (N, C = ends). [ ]: non-standard residue; d: D form. The star is where a group is joined. X2 = CC[C@H](C)CCCCC(=O)*; Orn = NCCC[C@H](N)C(=O)O; Dab = NCC[C@H](N)C(=O)O; Mpa = O=C(O)CCS
# Columns and labels:
# [1] = Drug repurposing screens with cells derived from glioblastoma tumor samples (AID 1345199); settings: GBM patient neurospheres viability, ATP luminescence, 48 h; also: nearly all actives have a fitted effect of over 40% in size; also: potency is read from the fitted curve at half-maximal effect; as to activity, negative = cell killing: % is scaled to controls: 0 for no effect and ±100 for the full control effect
# How it was run: (§1)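 Four patient lines of CD133+ GBM neurospheres were screened at several concentrations; hits were retested in those lines plus three slower-growing GBM lines, using 48-hour treatment and ATP-based viability.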
# [2] = system: astro; test: as above; settings: viability, ATP luminescence, 48 h; series mostly up to 45.9 µM
# How it was run: as §1
# [3] = qHTS assay to identify inhibitors of the type 1 interferon - major histocompatibility complex class I in skeletal muscle: Counter screen cell viability and HiBit confirmation (AID 1347412); settings: iHSKM muscle cells + IFN-b, HiBiT or CellTiter-Glo, 24 h; HiBiT; also: potency is read from the fitted curve at half-maximal effect; nearly all actives have a fitted effect of over 60% in size
# How it was run: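 Human myoblast knock-in line, 4.0 ng/ml IFN-beta stimulation, 24 h compound treatment. Endpoints: HiBiT lytic luminescence (HLA-B level) and CellTiter Glo (ATP). Dosing 12 concentrations, 3-fold steps, 46 uM highest final.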
# [4] = molecular target: Nuclear receptor subfamily 1 group I member 2 (Rattus norvegicus) (UniProt Q9R1A7); test: qHTS assay for small molecule activators of the rat pregnane X receptor (rPXR) signaling pathway (AID 651751; call rule not given here; also: 0% is about no effect); settings: rPXR reporter cells, luciferase (One-Glo), 24 h
# [5] = qHTS assay for small molecule activators of the human pregnane X receptor (PXR) signaling pathway (AID 720659; call rule not given here; also: 0% is about no effect); settings: DPX-2 HepG2 CYP3A4-luciferase, 24 h; series mostly up to 92.3 µM
# [6] = at 45.9 µM (top of the series), tumour line B
# [7] = at 45.9 µM (top of the series), tumour line D
# [8] = at 46.1 µM (top of the series), tumour line C
# Nuclear receptor subfamily 1 group I member 2 (Rattus norvegicus), sequence (Q9R1A7 whole entry, looked up): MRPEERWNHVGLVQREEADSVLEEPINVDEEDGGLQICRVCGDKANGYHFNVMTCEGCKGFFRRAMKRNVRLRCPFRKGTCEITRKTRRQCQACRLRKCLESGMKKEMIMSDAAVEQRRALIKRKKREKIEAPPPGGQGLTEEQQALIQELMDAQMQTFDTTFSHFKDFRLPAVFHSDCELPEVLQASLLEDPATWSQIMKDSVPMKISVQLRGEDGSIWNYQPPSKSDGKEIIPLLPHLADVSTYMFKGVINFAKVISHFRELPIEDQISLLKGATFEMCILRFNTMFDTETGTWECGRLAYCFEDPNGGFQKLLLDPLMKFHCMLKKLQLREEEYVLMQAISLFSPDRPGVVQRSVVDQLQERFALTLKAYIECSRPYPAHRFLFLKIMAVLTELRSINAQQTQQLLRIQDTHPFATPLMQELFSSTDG
smiles,measurement,setting,value
O=C(Cn1c(=O)sc2ccc(Cl)cc21)N1CCN(CCO)CC1,"activity, negative = cell killing",[1]; [6],-0.42%
same,"activity, negative = cell killing",[1]; [7],-6.64%
same,"activity, negative = cell killing",[1]; [8],15.7%
same,Potency,[2],inactive
CCOC(=O)Cc1cccc(-c2cc(CCCCCCc3ccc(O[C@H]4O[C@H](COC(C)=O)[C@@H](OC(C)=O)[C@H](OC(C)=O)[C@@H]4OC(C)=O)c(-c4cccc(CC(=O)OCC)c4)c3)ccc2O[C@H]2O[C@H](COC(C)=O)[C@@H](OC(C)=O)[C@H](OC(C)=O)[C@@H]2OC(C)=O)c1,"activity, negative = cell killing",[1]; [6],-6.7%
same,"activity, negative = cell killing",[1]; [7],-4.61%
same,"activity, negative = cell killing",[1]; [8],18%
same,Potency,[2],inactive
CCC(C)(C)OC(=O)N[C@@H](Cc1c[nH]c2ccccc12)C(=O)N[C@@H](CCSC)C(=O)N[C@@H](CC(=O)O)C(=O)N[C@@H](Cc1ccccc1)C(N)=O,"activity, negative = cell killing",[1]; [6],-2.77%
same,"activity, negative = cell killing",[1]; [7],-10.3%
same,"activity, negative = cell killing",[1]; [8],-14.8%
same,Potency,[2],inactive
CCC(C)C(C(=O)OCC[N+](C)(CC)CC)c1ccccc1 (stereo not given),"activity, negative = cell killing",[1]; [6],-18.7%
same,"activity, negative = cell killing",[1]; [7],-27.8%
same,Potency,[1]; tumour line A,11.2 µM (active)
same,Potency,[2],inactive
CCCCCCCCCCCCCCCCCC(=O)OCCO,"activity, negative = cell killing",[1]; [6],-18.6%
same,"activity, negative = cell killing",[1]; [7],-21.2%
same,"activity, negative = cell killing",[1]; [8],-6.14%
same,Potency,[2],inactive
CO[C@@H]1[C@@H](O[C@@H]2O[C@H](C)[C@@H](O[C@H]3C[C@@](C)(O)[C@@H](OC(=O)CC(C)C)[C@H](C)O3)[C@H](N(C)C)[C@H]2O)[C@@H](CC=O)C[C@@H](C)[C@@H](O)/C=C/C=C/C[C@@H](C)OC(=O)C[C@H]1O,"activity, negative = cell killing",[1]; [7],-21.1%
same,"activity, negative = cell killing",[1]; [8],-11.8% and -30.6%
same,Potency,[1]; tumour line A,12.6 µM (active)
same,Potency,[2],inactive
C=CS(=O)(=O)O,"activity, negative = cell killing",[1]; [6],-2.55%
same,"activity, negative = cell killing",[1]; [7],-4.12%
same,"activity, negative = cell killing",[1]; [8],-10.9%
same,Potency,[2],inactive
c1cnc2cc3c(cc2n1)[C@@H]1CNC[C@H]3C1,"activity, negative = cell killing",[1]; [6],5.48%
same,"activity, negative = cell killing",[1]; [7],-17.8%
same,"activity, negative = cell killing",[1]; [8],-0.703%
same,Potency,[2],inactive
CCCCc1cc2c(=O)c(C(=O)OC)c[nH]c2cc1OCc1ccccc1,"activity, negative = cell killing",[1]; [6],-16.1%
same,"activity, negative = cell killing",[1]; [7],-19.6%
same,"activity, negative = cell killing",[1]; [8],-7.65%
same,Potency,[2],inactive
O.O=C([O-])CC([S-])C(=O)[O-].[Au+].[Na+].[Na+] (stereo not given),"activity, negative = cell killing",[1]; [6],-5.96%
same,"activity, negative = cell killing",[1]; [7],2.25%
same,"activity, negative = cell killing",[1]; [8],15.2%
same,Potency,[2],inactive
Cc1cccc(C)c1N(CCCc1cccnc1)C(=O)C(C)N (stereo not given),"activity, negative = cell killing",[1]; [6],-3.85%
same,"activity, negative = cell killing",[1]; [7],-15.3%
same,Potency,[1]; tumour line A,11.2 µM (active)
same,Potency,[2],inactive
COc1ccc(C2NC(=S)N3C(c4ccc(OC)c(OC)c4)NC(=S)N23)cc1OC (stereo not given),"activity, negative = cell killing",[1]; [6],-19.2%
same,"activity, negative = cell killing",[1]; [7],-8.84%
same,"activity, negative = cell killing",[1]; [8],3.81%
same,Potency,[2],inactive
NCCC[C@H](N)C(=O)O,"activity, negative = cell killing",[1]; [6],-11.7%
same,"activity, negative = cell killing",[1]; [7],-10.6%
same,"activity, negative = cell killing",[1]; [8],-18.4%
same,Potency,[2],inactive
CCCCOC(=O)C(=O)Nc1cccc(-c2nn[nH]n2)c1,"activity, negative = cell killing",[1]; [6],-12.5%
same,"activity, negative = cell killing",[1]; [7],2.48%
same,"activity, negative = cell killing",[1]; [8],-2.11%
same,Potency,[2],inactive
O=C(Nc1ccc(/C=C/c2ccc(NC(=O)c3cc(S(=O)(=O)O)c4cccnc4c3O)cc2S(=O)(=O)O)c(S(=O)(=O)O)c1)c1cc(S(=O)(=O)O)c2cccnc2c1O,"activity, negative = cell killing",[1]; [6],-15.1%
same,"activity, negative = cell killing",[1]; [7],6.57%
same,"activity, negative = cell killing",[1]; [8],-10.9%
same,Potency,[2],inactive
CC[C@H]1OC(=O)[C@H](C)[C@@H](O[C@H]2C[C@@](C)(OC)[C@@H](O)[C@H](C)O2)[C@H](C)[C@@H](O[C@@H]2O[C@H](C)C[C@H](N(C)C)[C@H]2O)[C@](C)(O)C[C@@H](C)[C@@H]2N[C@@H](COCCOC)O[C@@H]([C@H]2C)[C@]1(C)O,"activity, negative = cell killing",[1]; [6],-7.98%
same,"activity, negative = cell killing",[1]; [8],-7.79%
same,Potency,[1]; tumour line A,11.2 µM (active)
same,Potency,[2],inactive
CO[C@H]1[C@@H](O)[C@H](N)[C@@H](O[C@H]2O[C@H]([C@H](C)N)CC[C@H]2N)[C@H](O)[C@@H]1N(C)C(=O)CN,"activity, negative = cell killing",[1]; [6],-11.8%
same,"activity, negative = cell killing",[1]; [7],-4.2%
same,"activity, negative = cell killing",[1]; [8],-7.2%
same,Potency,[2],inactive
OC(CN1CCCCC1)c1cc(-c2ccccc2)on1 (stereo not given),"activity, negative = cell killing",[1]; [6],-15.5%
same,"activity, negative = cell killing",[1]; [7],-0.851%
same,"activity, negative = cell killing",[1]; [8],5.87%
same,Potency,[2],inactive
CC[C@H](C)CCCCC(=O)N[C@@H](CCN)C(=O)N[C@H](C(=O)N[C@@H](CCN)C(=O)N[C@H]1CCNC(=O)[C@H]([C@@H](C)O)NC(=O)[C@H](CCN)NC(=O)[C@H](CCN)NC(=O)[C@H](CC(C)C)NC(=O)[C@@H](CC(C)C)NC(=O)[C@H](CCN)NC1=O)[C@@H](C)O (X2-[Dab]T[Dab][Dab][Dab][dL]L[Dab][Dab]T; lactam 4-C),"activity, negative = cell killing",[1]; [6],6.46%
same,"activity, negative = cell killing",[1]; [7],12.6%
same,"activity, negative = cell killing",[1]; [8],-10.4%
same,Potency,[2],inactive
CCOC(=O)Nc1ccc2c(c1)N(C(=O)CN(C)C)c1ccccc1CC2,"activity, negative = cell killing","[1]; at 99.2 µM (top of the series), tumour line C",-30.7%
same,Potency,[1]; tumour line A,44.7 µM (active)
same,Potency,[1]; tumour line D,56.2 µM (active)
same,Potency,[2],inactive
CCOc1ccc(C[C@H]2NC(=O)CCSSC[C@@H](C(=O)N3CCC[C@H]3C(=O)N[C@@H](CCCN)C(=O)NCC(N)=O)NC(=O)[C@H](CC(N)=O)NC(=O)[C@H]([C@@H](C)O)NC(=O)[C@H]([C@@H](C)CC)NC2=O)cc1 ([Mpa][dY](Et)ITNCP[Orn]G-NH2; disulfide 1-6),"activity, negative = cell killing",[1]; [6],-9.93%
same,"activity, negative = cell killing",[1]; [7],-4.59%
same,"activity, negative = cell killing",[1]; [8],3.43%
same,Potency,[2],inactive
Cc1ccc(C2(O)CCN(CCCC(=O)c3ccc(F)cc3)CC2)cc1,"activity, negative = cell killing",[1]; [6],-26.3%
same,Potency,[1]; tumour line A,6.31 µM (active)
same,Potency,[1]; tumour line D,12.6 µM (active)
same,Potency,[2],inactive
CN[C@@H]1CCc2[nH]c3ccc(C(N)=O)cc3c2C1,"activity, negative = cell killing",[1]; [6],-9.15%
same,"activity, negative = cell killing",[1]; [7],-11.6%
same,"activity, negative = cell killing",[1]; [8],28.3%
same,Potency,[2],inactive
N#Cc1ccnc(Nc2cc(C3CCN(C4COC4)CC3)cc(N3CCC(F)(F)C3)n2)c1,Potency,[3],3.52 µM (active)
COC(C)=O,"activity, negative = cell killing",[1]; [6],-2.89%
same,"activity, negative = cell killing",[1]; [7],6.97%
same,"activity, negative = cell killing",[1]; [8],7.29%
same,Potency,[2],inactive
same,max response,[4],5.57%
same,outcome,[5],inactive
CON=C1C[C@]2(C[C@@H]3C[C@@H](C/C=C(\C)C[C@@H](C)/C=C/C=C4\CO[C@@H]5[C@H](O)C(C)=C[C@@H](C(=O)O3)[C@]45O)O2)O[C@H](/C(C)=C/C(C)C)[C@H]1C,Potency,[2],17.8 µM (active) and 20 µM (active)
CC(C)(C)CC(=O)OCC(=O)[C@@]12OC(C)(C)O[C@@H]1C[C@H]1[C@@H]3CCC4=CC(=O)C=C[C@]4(C)[C@@]3(F)[C@@H](O)C[C@@]12C,"activity, negative = cell killing",[1]; [6],-19.8%
same,"activity, negative = cell killing",[1]; [8],-0.929%
same,Potency,[2],inactive
CC(C)(C)NC(=O)[C@H]1CC[C@H]2[C@@H]3CC=C4C=C(C(=O)O)CC[C@]4(C)[C@H]3CC[C@]12C,"activity, negative = cell killing",[1]; [6],-3.87%
same,"activity, negative = cell killing",[1]; [7],0.505%
same,"activity, negative = cell killing",[1]; [8],-11%
same,Potency,[2],inactive
C=CCNC1=C2C[C@@H](C)C[C@H](OC)[C@H](O)[C@@H](C)/C=C(\C)[C@H](OC(N)=O)[C@@H](OC)/C=C\C=C(/C)C(=O)NC(=CC1=O)C2=O,Potency,[2],1.26 µM (active)
same,Potency,[3],0.0701 µM (active)
CC1=C(C(=O)OCCN(Cc2ccccc2)c2ccccc2)C(c2cccc([N+](=O)[O-])c2)C(P2(=O)OCC(C)(C)CO2)=C(C)N1 (stereo not given),"activity, negative = cell killing",[1]; [6],19%
same,Potency,[2],inactive
C[C@H](/C=C/[C@H](C)C(C)(C)O)[C@H]1CC[C@H]2/C(=C/C=C3C[C@@H](O)C[C@H](O)C3)CCC[C@]12C,Potency,[2],inactive
CN1CC(O)c2cc(N=NC(N)=O)c(O)cc21 (stereo not given),"activity, negative = cell killing",[1]; [6],-10.8%
same,"activity, negative = cell killing","[1]; at 46 µM (top of the series), tumour line A",-26.7%
same,"activity, negative = cell killing",[1]; [8],26.2%
same,Potency,[2],inactive
COc1ccc(CNCC(O)COc2ccc3[nH]c(=O)ccc3c2)cc1OC (stereo not given),"activity, negative = cell killing",[1]; [6],-3.95%
same,"activity, negative = cell killing",[1]; [7],-26.6%
same,"activity, negative = cell killing",[1]; [8],15.6%
same,Potency,[2],inactive
CCC(C)[C@H]1O[C@]2(C=C[C@@H]1C)C[C@@H]1C[C@@H](C/C=C(\C)[C@@H](O[C@H]3C[C@H](OC)[C@@H](O[C@H]4C[C@H](OC)[C@H](NC(C)=O)[C@H](C)O4)[C@H](C)O3)[C@@H](C)/C=C/C=C3\CO[C@@H]4[C@H](O)C(C)=C[C@@H](C(=O)O1)[C@]34O)O2 (stereo not given in full),Potency,[2],6.31 µM (active) and 20 µM (active)
C/C=C1\NC(=O)[C@H]2CSSCC/C=C/[C@H](CC(=O)N[C@H](C(C)C)C(=O)N2)OC(=O)C(C(C)C)NC1=O (stereo not given in full),Potency,[2],0.708 µM (active)
CCCCCCCCCCCCCCCC(=O)OC[C@H](O)[C@H]1OC(=O)C(O)=C1O,"activity, negative = cell killing",[1]; [6],-21.6%
same,"activity, negative = cell killing",[1]; [7],-24.1%
same,Potency,[2],inactive

# Reference: PubChem BioAssay (NCATS)
